Screening results: PubChem, several laboratories
TcdB inh – TcdB glycohydrolase inhibitors, primary screen, biochemical, single point, plate reader | TcdB glycohydrolase enzymatic assay | inhibition, % at 9.99 µM | AID 652162, 2013 | 0.24% of 350,000 active | Toxin B (Clostridioides difficile), P18177; in the data active = inhibition above about 10%
Yp Topo-I inh – Yersinia pestis topoisomerase I inhibitors, primary screen, biochemical, cleavage product accumulation, plate reader, single point | DNA topoisomerase I (Yersinia pestis CO92) | Y. pestis Topo-I cleavage product accumulation | activity, % at 10 µM | 0.064% of 360,000 active | AID 504884, 2011; in the data active = activity above about 50%, passing the limit was not always enough
Mtb BioA inh – M. tuberculosis BioA enzyme inhibitors, primary screen, biochemical, plate reader, single point, HTS | AID 602481, 2012 | 0.096% of 360,000 active | inhibition, % at 9.99 µM | purified M. tuberculosis BioA enzyme | 7,8-diaminopelargonic acid synthase BioA (Mycobacterium tuberculosis); in the data active = inhibition above about 40%
VHR inh abs – VHR1 phosphatase inhibitors, primary screen, biochemical, absorbance, uHTS; recombinant VHR phosphatase, pNPP absorbance; inhibition, % at 13.3 µM; 0.52% of 290,000 active; in the data active = inhibition above about 50%
Target sequence (P51452 whole entry, looked up): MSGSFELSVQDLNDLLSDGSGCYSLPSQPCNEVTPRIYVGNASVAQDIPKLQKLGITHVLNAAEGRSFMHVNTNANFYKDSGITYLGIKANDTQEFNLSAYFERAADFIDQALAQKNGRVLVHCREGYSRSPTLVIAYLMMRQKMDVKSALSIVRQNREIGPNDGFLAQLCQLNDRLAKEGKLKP
BH1578 lux ind – inducers of Vibrio cholerae quorum light production without autoinducers, primary screen, BH1578 luxS cqsA deficient, single point; V. cholerae BH1578 lux reporter, luminescence, 6 h; activation, % at 18.7 µM; 0.16% of 350,000 active; in the data active = activation mostly above about 9.7%, no sharp cut-off
PfHsp40 yeast – rescue of yeast from PfHsp40 toxicity, primary screen, S. cerevisiae, ATP luminescence | S. cerevisiae expressing PfHsp40, growth rescue | 0.68% of 340,000 active | growth rescue, % at 12.5 µM; in the data active = growth rescue above about 28%, passing the limit was not always enough;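 also: yeast W303a lacking pdr1 and pdr3 grown in galactose medium; growth measured after three days at 30 °C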
Hits are given with their value; 0 = inactive; - = no result given. This is a sample that favours compounds with a hit; in the whole collection about 1.2% have one here.

SMILES	TcdB inh	Yp Topo-I inh	Mtb BioA inh	VHR inh abs	BH1578 lux ind	PfHsp40 yeast
COCCNC(=O)C[C@H]1C[C@H]2c3cc(NC(=O)c4cccnc4)ccc3O[C@H]2[C@@H](CO)O1	0	-	0	-	-	-
CN(C(=O)c1ccc2c(=O)n3c(nc2c1)CCCCC3)c1ccccc1	-	0	0	52.9	0	0
CN=c1scc(-c2ccccc2F)n1/N=C(\C)c1cccnc1	0	0	-	57.5	0	0
c1ccc(-c2cc3ccccc3[nH]2)cc1	0	0	0	0	0	0
FC(F)(F)c1ccc(-c2cccc3c2C2CC3CCN2)cc1 (stereo not drawn)	0	0	0	-	0	0
CCOc1ccc2nc(N3CCC(C(=O)NC4CCCCC4)CC3)sc2c1	0	0	0	0	0	0
CCn1c(SCC(=O)Nc2nc(-c3ccc(C)cc3)cs2)nnc1-c1ccccc1O	-	0	0	0	0	86
COc1ccc2c(c1)S/C(=C\C(=O)c1ccncc1)N2C	-	0	0	0	0	174
Fc1ccccc1-c1csc(-c2cccnc2)n1	0	0	0	0	0	0
Cc1cccc(-c2ccc3c(c2)C2CC3CCN2C)c1 (stereo not drawn)	0	0	0	-	0	0
O=C(CCSCc1ccc(Cl)cc1)NCCC1=CCCCC1	0	65.1	-	0	0	0
COc1ccc(-c2cc(=O)oc3c(C)c(OCC(=O)N(C)C)ccc23)cc1	0	0	0	0	0	0
O=C(Nc1ccc(Br)c(C(F)(F)F)c1)c1ccccc1	0	0	-	0	0	644
Cc1ccc(C(=O)c2sc3c(c2N)c(=O)[nH]c(=O)n3CCc2ccccc2)cc1	-	160	-	0	0	0
CCOC(=O)c1sc(NC(=O)c2ccc(S(=O)(=O)N3CCCCCC3)cc2)nc1-c1ccccc1	0	0	-	0	0	50
COc1ccc(Cc2c(N)nc(N)nc2N)cc1	-	0	0	0	0	0
O=C(CSc1ccc(-c2ccccn2)nn1)N1CCCc2ccccc21	0	0	0	0	0	472.8
c1ccc(-c2csc(-c3ccncc3)n2)cc1	0	0	0	52.5	0	0
CC(Oc1cccc(Cl)c1)C(=O)Nc1cc(S(=O)(=O)N2CCOCC2)ccc1N1CCCCC1 (stereo not drawn)	0	70.7	-	-	0	0
COc1ccc(C2CC(=O)c3cnc(NC(=O)c4ccco4)nc3C2)cc1 (stereo not drawn)	0	0	0	0	0	0
CCCN(CCC)S(=O)(=O)c1cccc(C(=O)Nc2ccc3c(c2)OCO3)c1	-	0	0	51.9	0	0
Nc1cccc(CCc2ccncc2)c1	0	0	0	58	0	0
COc1ccc(S(=O)(=O)NC2CCCCC2)c(C)c1C	-	0	0	0	0	86.0
CC(Oc1ccc(Cl)cc1)C(=O)Nc1ccccc1N1CCOCC1 (stereo not drawn)	0	0	0	-	0	0
Cc1ccc(C)c2nc(SCC(=O)NCc3cccs3)c(C#N)cc12	-	0	0	53	0	0
SMILES	TcdB inh	Yp Topo-I inh	Mtb BioA inh	VHR inh abs	BH1578 lux ind	PfHsp40 yeast
Cc1cc(C)c(C(=O)N2CCCC(Nc3ccc(C)c(C)c3)C2)o1 (stereo not drawn)	0	0	0	52.7	0	0
CC(C)(C)N1[C@@H](CC(=O)O)c2cc(C(F)(F)F)ccc2S1(=O)=O	11.9	0	0	-	0	0
CN(C(=O)c1ccc2c(=O)n3c(nc2c1)CCCCC3)c1ccccc1Cl	0	0	0	0	0	0
CCc1ccc(S(=O)(=O)/N=C2/C=C(Sc3ncn[nH]3)C(=O)c3ccccc32)cc1	-	0	-	55	0	179
Cc1cc(C)c2[nH]c(=O)c(CN(CC3CCCO3)C(=O)C3CCCO3)cc2c1 (stereo not drawn)	-	0	0	0	0	0
O=C(O)C1(c2ccccc2)CCN(S(=O)(=O)c2ccc(Cl)s2)CC1	0	0	0	0	0	0
CCOc1cc(C(=O)NCC2CCCO2)cc(OCC)c1OCC (stereo not drawn)	-	0	0	0	0	0
CNC(=O)c1cccc(N2CCCC2=O)c1	-	0	0	0	0	0
Cc1noc(C)c1NC(=O)Nc1ccc2c(c1)C(=O)N([C@@H](C)CO)C[C@H](C)[C@H](CN(C)Cc1ccc(C(F)(F)F)cc1)OCCCC[C@@H](C)O2	0	-	0	-	-	-
CC1CCc2c(sc3nc(C4CC4)nc(N4CCN(C(=O)c5ccco5)CC4)c23)C1 (stereo not drawn)	-	0	0	-	0	161
COc1ccc(C(=O)Nc2ccc3c(c2)C(=O)c2ccccc2C3=O)cc1OC	-	0	-	0	0	0
CCCCC(CC)c1nnc(NC(=O)c2cccs2)s1 (stereo not drawn)	0	0	-	0	0	264.2
Nc1ccnn1Cc1ccc(Br)s1	-	0	0	0	0	0
Cc1ccc(Cl)c2c(N=Nc3ccccc3)c(O)[nH]c12	0	0	0	52	0	0
CCCCOc1ccc(C2=CSC3=NCCN23)cc1[N+](=O)[O-]	0	0	0	0	0	0
C/C(=N\NC(=O)COc1ccccc1-c1ccccc1)c1ccccn1	0	0	0	0	0	618
CC(C)N1CCN(c2ccc(OC[C@H]3CO[C@](Cn4cncn4)(c4ccc(Cl)cc4Cl)O3)cc2)CC1	0	0	0	-	0	222
C[C@@H]1CN(S(=O)(=O)C(C)(C)C)[C@@H](CCO)/C1=C\CCO	0	-	-	-	-	-
Cc1noc(C)c1NC(=O)N(C)C[C@H]1Oc2ccc(N(C)C)cc2C(=O)N([C@H](C)CO)C[C@H]1C	0	-	0	-	-	-
COc1cc(/C=N/Nc2ccccn2)ccc1O	16	0	-	0	0	0
O=C(NC(=S)NCc1ccccc1)c1ccc(Br)o1	0	0	0	0	0	0
CC(C)(C)NC(=O)CSc1nnc(-c2ccco2)n1Cc1ccco1	-	0	0	0	0	0
COc1cc(C)c(Br)cc1S(=O)(=O)NCc1ccncc1	0	0	-	0	0	0
Cc1cnc(C(=O)Nc2ccc(-n3cnnn3)cc2)cn1	-	0	0	0	0	0
O=C(O)CN1C(=O)/C(=C\c2cc(Br)ccc2OCc2ccccc2F)SC1=S	0	0	0	0	0	0
Cc1ccc(NC(=O)c2ccc(-n3cccn3)c([N+](=O)[O-])c2)cc1	-	0	0	0	0	0
CCN1C(=O)[C@H]2[C@@H](c3ccc(C)cc3)N3C(=O)N(c4ccccc4)C(=O)[C@@]3(CC)[C@H]2C1=O	0	0	0	0	0	35
